Experimental data: article PMC7862700, “An all-to-all approach to the identification of sequence-specific readers for epigenetic DNA modifications on cytosine”

What was measured:
Test in all cases: DAPPL (digital affinity profiling via proximity ligation, sequencing); 10 mM Tris-HCl pH 7.5, 50 mM NaCl, 1 mM DTT, 4% glycerol, room temperature, 30 min; GST-TFs on glutathione beads, 16-mer random dsDNA library, 0.1% formaldehyde crosslink after washing; high values mean tight binding
[1] = target: T1, FEV (Homo sapiens, UniProt Q99581 1-238); settings: protein: recombinant; tags: N-terminal GST; dsDNA, one strand shown
T1 sequence: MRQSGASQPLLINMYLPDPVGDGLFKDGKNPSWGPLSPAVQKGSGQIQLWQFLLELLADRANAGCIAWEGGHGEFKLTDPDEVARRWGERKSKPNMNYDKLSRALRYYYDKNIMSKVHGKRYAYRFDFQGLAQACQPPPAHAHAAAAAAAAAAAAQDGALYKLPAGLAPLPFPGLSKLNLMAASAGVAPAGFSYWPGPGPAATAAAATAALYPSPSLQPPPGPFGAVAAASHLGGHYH
Method in brief: (§1)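 Beads coated with glutathione captured GST-fused human transcription factors that had been expressed in yeast, and the factors were then given DNA barcodes and pooled with a tag-only sample. The pools were incubated with 200 nmole of a random double-stranded 16-mer DNA library in Tris/NaCl/DTT/glycerol buffer for 30 min at room temperature, washed, crosslinked with 0.1% formaldehyde and proximity-ligated with BsaI/T4 ligase at 37 °C for 1 h. PCR amplification and Illumina NextSeq500 sequencing came last. Binding signal is each hexamer's read frequency for a factor divided by its frequency for the tag-only sample.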

[2] = target: ETV5 (Homo sapiens, UniProt P41161 1-510); settings: protein: recombinant; tags: N-terminal GST; dsDNA, one strand shown
Sequence of ETV5 (P41161 whole entry): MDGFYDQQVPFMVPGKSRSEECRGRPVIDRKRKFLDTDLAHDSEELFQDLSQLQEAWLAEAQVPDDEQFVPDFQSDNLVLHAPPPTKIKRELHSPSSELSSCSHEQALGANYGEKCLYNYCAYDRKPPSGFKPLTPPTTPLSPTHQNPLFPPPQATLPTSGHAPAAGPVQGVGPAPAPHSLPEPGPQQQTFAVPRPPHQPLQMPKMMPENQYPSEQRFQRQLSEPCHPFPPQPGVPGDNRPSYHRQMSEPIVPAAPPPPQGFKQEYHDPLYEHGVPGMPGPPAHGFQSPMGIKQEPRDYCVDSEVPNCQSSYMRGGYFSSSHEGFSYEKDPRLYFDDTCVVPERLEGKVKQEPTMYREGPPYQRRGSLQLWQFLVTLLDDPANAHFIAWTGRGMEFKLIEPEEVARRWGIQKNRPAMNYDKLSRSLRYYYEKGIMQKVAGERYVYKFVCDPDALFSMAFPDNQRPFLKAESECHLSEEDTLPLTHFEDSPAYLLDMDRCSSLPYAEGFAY
Method in brief: as §1

[3] = target: HSF1 (Homo sapiens, UniProt Q00613 1-529); settings: protein: recombinant; tags: N-terminal GST; chain copies: 3; dsDNA, one strand shown
Sequence of HSF1 (Q00613 whole entry): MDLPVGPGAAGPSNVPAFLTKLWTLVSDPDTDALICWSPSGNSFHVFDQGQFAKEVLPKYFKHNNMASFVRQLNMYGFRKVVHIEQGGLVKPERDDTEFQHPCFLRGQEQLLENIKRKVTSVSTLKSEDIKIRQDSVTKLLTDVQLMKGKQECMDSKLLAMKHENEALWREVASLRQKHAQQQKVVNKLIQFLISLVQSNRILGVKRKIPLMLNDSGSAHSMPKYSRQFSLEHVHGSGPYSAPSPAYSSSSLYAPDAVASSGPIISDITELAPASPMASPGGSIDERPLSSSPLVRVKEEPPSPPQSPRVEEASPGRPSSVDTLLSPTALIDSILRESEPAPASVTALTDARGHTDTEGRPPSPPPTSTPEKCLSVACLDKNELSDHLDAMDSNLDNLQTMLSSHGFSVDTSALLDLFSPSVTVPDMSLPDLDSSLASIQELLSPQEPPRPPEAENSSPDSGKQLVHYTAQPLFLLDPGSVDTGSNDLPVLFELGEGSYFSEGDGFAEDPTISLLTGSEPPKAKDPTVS
Method in brief: as §1

[4] = target: T2, SPIC (Homo sapiens, UniProt Q8N5J4 1-248); settings: protein: recombinant; tags: N-terminal GST; dsDNA, one strand shown
T2 sequence: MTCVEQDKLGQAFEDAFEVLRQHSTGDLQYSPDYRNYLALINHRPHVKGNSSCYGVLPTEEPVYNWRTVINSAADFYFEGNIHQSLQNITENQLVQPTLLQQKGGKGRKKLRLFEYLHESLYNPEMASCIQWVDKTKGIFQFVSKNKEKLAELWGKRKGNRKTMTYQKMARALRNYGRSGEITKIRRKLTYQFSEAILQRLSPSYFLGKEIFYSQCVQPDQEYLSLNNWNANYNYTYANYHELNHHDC
Method in brief: as §1

[5] = target: ELF4 (Homo sapiens, UniProt Q99607 1-663); settings: protein: recombinant; tags: N-terminal GST; dsDNA, one strand shown
Sequence of ELF4 (Q99607 whole entry): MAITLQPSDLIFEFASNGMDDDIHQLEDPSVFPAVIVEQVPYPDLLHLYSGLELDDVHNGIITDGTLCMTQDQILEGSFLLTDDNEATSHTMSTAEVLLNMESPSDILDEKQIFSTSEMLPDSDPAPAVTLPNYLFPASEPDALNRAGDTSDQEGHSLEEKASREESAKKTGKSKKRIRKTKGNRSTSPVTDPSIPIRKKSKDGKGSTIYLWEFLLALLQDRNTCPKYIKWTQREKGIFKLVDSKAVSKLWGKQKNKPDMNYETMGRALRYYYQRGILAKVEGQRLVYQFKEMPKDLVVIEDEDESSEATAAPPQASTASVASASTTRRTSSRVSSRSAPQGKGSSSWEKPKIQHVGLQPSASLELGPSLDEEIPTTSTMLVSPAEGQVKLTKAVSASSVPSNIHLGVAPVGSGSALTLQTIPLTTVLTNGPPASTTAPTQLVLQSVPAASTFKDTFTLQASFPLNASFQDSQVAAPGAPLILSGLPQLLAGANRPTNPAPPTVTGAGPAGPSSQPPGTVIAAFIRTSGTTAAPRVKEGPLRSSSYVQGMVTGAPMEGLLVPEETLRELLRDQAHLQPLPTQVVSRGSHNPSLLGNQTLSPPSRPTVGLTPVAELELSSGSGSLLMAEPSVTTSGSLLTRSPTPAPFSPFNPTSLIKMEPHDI
Method in brief: as §1

[6] = target: T3, ELK4 (Homo sapiens, UniProt P28324-2 1-405); settings: protein: recombinant; tags: N-terminal GST; dsDNA, one strand shown
T3 sequence: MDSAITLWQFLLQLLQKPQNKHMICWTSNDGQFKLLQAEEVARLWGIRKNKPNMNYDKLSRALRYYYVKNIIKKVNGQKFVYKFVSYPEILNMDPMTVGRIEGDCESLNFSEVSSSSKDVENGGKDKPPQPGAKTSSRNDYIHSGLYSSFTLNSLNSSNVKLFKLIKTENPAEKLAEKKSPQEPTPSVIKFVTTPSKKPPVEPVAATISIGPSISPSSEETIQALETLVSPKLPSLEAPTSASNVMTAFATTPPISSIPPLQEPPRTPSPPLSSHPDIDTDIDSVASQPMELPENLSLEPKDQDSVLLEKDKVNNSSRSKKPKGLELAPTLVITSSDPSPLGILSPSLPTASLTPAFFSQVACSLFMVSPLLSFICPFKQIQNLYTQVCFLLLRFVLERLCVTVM
Method in brief: as §1

[7] = target: T4, ETV2 (Homo sapiens, UniProt O00321 1-342); settings: protein: recombinant; tags: N-terminal GST; dsDNA, one strand shown
T4 sequence: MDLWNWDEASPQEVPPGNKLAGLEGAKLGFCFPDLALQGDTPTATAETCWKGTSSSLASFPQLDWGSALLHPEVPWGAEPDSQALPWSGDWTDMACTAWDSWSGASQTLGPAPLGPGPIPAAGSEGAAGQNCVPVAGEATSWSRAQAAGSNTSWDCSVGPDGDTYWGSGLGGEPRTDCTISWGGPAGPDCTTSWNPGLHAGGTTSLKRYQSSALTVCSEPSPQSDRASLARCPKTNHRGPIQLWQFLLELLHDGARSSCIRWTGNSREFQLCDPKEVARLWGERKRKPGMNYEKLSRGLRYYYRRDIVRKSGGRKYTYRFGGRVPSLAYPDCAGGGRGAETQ
Method in brief: as §1

[8] = target: T5, ELF3 (Homo sapiens, UniProt P78545 1-371); settings: protein: recombinant; tags: N-terminal GST; dsDNA, one strand shown
T5 sequence: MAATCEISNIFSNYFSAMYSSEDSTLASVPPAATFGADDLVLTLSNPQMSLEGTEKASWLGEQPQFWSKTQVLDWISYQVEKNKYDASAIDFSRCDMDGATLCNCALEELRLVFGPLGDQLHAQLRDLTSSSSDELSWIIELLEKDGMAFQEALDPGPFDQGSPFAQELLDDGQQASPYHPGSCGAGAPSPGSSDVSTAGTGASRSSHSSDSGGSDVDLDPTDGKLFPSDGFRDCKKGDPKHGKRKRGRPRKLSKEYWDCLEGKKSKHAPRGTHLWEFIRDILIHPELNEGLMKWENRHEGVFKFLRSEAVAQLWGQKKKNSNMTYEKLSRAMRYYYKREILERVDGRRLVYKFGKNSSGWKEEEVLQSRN
Method in brief: as §1

[9] = target: CRX (Homo sapiens, UniProt O43186 1-299); settings: protein: recombinant; tags: N-terminal GST; dsDNA, one strand shown
Sequence of CRX (O43186 whole entry): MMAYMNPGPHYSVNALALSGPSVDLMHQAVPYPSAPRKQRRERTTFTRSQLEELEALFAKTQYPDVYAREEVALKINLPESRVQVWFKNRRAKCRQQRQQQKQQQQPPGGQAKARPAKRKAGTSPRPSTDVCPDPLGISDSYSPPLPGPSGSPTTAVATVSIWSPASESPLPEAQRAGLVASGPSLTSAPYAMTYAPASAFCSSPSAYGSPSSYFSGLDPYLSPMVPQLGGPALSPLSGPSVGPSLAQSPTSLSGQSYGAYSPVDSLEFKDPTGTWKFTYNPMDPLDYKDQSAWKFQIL
Method in brief: as §1

[10] = target: ETV1 (Homo sapiens, UniProt P50549 1-477); settings: protein: recombinant; tags: N-terminal GST; dsDNA, one strand shown
Sequence of ETV1 (P50549 whole entry): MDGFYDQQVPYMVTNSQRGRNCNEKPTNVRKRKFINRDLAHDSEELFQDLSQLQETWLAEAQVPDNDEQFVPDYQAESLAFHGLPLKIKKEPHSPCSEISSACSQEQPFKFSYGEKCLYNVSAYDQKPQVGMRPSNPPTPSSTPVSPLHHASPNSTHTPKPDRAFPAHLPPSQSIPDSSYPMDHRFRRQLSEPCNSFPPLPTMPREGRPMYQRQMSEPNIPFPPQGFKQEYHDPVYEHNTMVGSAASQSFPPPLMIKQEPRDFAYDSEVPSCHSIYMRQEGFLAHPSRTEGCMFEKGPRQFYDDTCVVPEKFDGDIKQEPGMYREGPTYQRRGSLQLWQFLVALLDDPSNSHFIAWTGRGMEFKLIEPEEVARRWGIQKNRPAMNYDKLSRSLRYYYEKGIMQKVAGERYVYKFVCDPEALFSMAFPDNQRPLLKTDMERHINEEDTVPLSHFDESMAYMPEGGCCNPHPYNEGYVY
Method in brief: as §1

[11] = target: T6, ERF (Homo sapiens, UniProt P50548 1-548); settings: protein: recombinant; tags: N-terminal GST; dsDNA, one strand shown
T6 sequence: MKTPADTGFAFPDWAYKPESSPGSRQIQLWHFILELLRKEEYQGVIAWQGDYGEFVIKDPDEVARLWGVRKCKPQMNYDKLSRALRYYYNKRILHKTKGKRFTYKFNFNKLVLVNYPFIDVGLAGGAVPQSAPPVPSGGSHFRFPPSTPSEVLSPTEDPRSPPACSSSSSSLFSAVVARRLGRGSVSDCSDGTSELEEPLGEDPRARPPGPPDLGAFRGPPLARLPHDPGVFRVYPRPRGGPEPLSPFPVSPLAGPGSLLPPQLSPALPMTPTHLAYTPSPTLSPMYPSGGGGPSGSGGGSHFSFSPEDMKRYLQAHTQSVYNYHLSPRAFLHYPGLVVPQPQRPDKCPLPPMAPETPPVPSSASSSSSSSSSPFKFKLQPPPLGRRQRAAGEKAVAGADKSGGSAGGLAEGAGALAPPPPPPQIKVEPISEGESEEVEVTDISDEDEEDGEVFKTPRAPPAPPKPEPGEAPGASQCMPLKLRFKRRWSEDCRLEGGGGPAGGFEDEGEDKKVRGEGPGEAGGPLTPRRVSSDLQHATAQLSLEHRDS
Method in brief: as §1

[12] = target: T7, ETV3L (Homo sapiens, UniProt Q6ZN32 1-361); settings: protein: recombinant; tags: N-terminal GST; dsDNA, one strand shown
T7 sequence: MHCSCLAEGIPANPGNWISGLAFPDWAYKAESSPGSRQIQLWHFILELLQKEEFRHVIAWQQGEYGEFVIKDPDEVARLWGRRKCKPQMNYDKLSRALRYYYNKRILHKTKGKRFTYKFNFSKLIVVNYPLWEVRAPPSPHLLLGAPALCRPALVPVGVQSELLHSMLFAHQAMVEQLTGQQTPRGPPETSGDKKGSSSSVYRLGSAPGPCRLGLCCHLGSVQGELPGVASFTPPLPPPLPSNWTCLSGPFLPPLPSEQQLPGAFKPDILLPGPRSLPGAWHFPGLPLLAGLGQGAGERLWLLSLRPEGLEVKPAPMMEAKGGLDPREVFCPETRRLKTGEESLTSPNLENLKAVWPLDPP
Method in brief: as §1

[13] = target: T8, ETS2 (Homo sapiens, UniProt P15036 1-469); settings: protein: recombinant; tags: N-terminal GST; dsDNA, one strand shown
T8 sequence: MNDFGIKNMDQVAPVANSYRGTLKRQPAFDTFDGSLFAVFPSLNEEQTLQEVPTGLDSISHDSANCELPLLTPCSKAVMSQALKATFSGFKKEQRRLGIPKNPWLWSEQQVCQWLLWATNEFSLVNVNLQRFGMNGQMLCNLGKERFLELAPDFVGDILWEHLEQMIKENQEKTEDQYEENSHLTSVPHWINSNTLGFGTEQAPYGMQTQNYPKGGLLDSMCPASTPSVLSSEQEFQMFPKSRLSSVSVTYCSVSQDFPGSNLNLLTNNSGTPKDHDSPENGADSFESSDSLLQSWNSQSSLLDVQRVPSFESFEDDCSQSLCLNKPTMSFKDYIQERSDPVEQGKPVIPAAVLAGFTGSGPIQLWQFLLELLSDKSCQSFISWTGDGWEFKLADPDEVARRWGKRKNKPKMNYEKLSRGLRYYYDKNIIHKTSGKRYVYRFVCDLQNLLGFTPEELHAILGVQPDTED
Method in brief: as §1

[14] = target: T9, SPDEF (Homo sapiens, UniProt O95238 1-335); settings: protein: recombinant; tags: N-terminal GST; dsDNA, one strand shown
T9 sequence: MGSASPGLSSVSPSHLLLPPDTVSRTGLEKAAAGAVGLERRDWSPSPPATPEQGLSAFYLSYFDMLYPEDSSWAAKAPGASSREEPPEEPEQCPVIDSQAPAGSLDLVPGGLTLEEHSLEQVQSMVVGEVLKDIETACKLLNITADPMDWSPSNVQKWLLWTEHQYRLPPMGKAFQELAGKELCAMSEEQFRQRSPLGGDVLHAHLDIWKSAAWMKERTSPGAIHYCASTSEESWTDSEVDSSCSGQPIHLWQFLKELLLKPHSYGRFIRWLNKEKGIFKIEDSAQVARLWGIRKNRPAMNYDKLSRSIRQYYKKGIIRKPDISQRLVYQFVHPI
Method in brief: as §1

[15] = target: T10, ETV7 (Homo sapiens, UniProt Q9Y603 1-341); settings: protein: recombinant; tags: N-terminal GST; dsDNA, one strand shown
T10 sequence: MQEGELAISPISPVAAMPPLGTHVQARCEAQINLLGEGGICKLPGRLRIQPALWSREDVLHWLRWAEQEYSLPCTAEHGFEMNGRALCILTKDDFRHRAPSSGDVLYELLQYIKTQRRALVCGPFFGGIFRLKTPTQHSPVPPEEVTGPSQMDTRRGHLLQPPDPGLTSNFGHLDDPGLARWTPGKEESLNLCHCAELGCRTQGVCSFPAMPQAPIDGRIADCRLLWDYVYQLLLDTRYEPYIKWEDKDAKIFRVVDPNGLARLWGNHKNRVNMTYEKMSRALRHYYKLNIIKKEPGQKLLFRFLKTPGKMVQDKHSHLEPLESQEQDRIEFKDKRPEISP
Method in brief: as §1

[16] = target: T11, ELF5 (Homo sapiens, UniProt Q9UKW6-2 1-255); settings: protein: recombinant; tags: N-terminal GST; dsDNA, one strand shown
T11 sequence: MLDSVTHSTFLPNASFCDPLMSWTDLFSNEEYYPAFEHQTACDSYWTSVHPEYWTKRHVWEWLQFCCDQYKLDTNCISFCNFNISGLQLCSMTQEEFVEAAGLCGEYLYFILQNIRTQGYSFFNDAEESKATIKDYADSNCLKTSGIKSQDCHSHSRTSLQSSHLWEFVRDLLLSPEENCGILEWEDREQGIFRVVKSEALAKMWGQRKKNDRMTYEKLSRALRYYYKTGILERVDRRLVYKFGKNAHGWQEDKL
Method in brief: as §1

[17] = target: T12, ETV3 (Homo sapiens, UniProt P41162-2 1-143); settings: protein: recombinant; tags: N-terminal GST; dsDNA, one strand shown
T12 sequence: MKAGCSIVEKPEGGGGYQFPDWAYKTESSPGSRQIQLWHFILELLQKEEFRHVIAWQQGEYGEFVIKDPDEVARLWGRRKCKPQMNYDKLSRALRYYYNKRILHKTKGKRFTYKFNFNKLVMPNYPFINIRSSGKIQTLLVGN
Method in brief: as §1

[18] = target: ETV6 (Homo sapiens, UniProt P41212 1-452); settings: protein: recombinant; tags: N-terminal GST; dsDNA, one strand shown
Sequence of ETV6 (P41212 whole entry): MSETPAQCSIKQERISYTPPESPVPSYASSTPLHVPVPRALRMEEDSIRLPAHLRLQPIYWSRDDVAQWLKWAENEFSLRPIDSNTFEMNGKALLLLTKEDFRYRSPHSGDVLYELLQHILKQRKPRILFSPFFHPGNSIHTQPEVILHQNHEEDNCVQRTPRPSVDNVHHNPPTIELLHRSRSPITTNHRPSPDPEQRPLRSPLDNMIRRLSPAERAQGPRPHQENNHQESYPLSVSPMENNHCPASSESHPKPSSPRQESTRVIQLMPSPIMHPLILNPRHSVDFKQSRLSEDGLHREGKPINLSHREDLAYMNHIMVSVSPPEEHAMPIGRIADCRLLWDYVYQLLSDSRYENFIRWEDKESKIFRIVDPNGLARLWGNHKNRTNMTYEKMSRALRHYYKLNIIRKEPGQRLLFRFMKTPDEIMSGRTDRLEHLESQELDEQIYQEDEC
Method in brief: as §1

TACATC
binding signal [1]: 1.77 fold enrichment (6-mer frequency, TF over GST control)
binding signal [2]: 1.63 fold enrichment (6-mer frequency, TF over GST control)
binding signal [3]: 1.09 fold enrichment (6-mer frequency, TF over GST control)
binding signal [4]: 1.61 fold enrichment (6-mer frequency, TF over GST control)
binding signal [5]: 1.56 fold enrichment (6-mer frequency, TF over GST control)
binding signal [6]: 1.53 fold enrichment (6-mer frequency, TF over GST control)
binding signal [7]: 1.65 fold enrichment (6-mer frequency, TF over GST control)
binding signal [8]: 1.48 fold enrichment (6-mer frequency, TF over GST control)
binding signal [9]: 1.17 fold enrichment (6-mer frequency, TF over GST control)
binding signal [10]: 1.64 fold enrichment (6-mer frequency, TF over GST control)
binding signal [11]: 1.63 fold enrichment (6-mer frequency, TF over GST control)
binding signal [12]: 1.55 fold enrichment (6-mer frequency, TF over GST control)
binding signal [13]: 1.66 fold enrichment (6-mer frequency, TF over GST control)
binding signal [14]: 2.97 fold enrichment (6-mer frequency, TF over GST control)
binding signal [15]: 1.59 fold enrichment (6-mer frequency, TF over GST control)
binding signal [16]: 1.81 fold enrichment (6-mer frequency, TF over GST control)
binding signal [17]: 1.68 fold enrichment (6-mer frequency, TF over GST control)
binding signal [18]: 1.57 fold enrichment (6-mer frequency, TF over GST control)
